# The other results are listed elsewhere or left out. Results filed as inconclusive are left out. A number with no mark means an inactive call. Calls come from the whole dose curve; as a rule, active = well fitted inhibition curve with a large enough effect; inconclusive = small, poorly fitted or top-dose-only effect, or another doubt; inactive = no such curve, though single readings can be large or run the other way.
# Target: Luciferin 4-monooxygenase (Photinus pyralis) (UniProt P08659)
# Assay: Biochemical FLuc counterscreen for small molecule modulators of PMP22 gene expression (AID 1508640); note: % of control where 0% means no effect
# Details: purified P. pyralis FLuc, luminescence, 10 min; series mostly up to 57.5 µM; activity, negative = inhibition: at the top concentration
# Text: Assay Provider: Jim Inglese Ph.D. National Center for Advancing Translational Science, National Institutes of Health, Rockville, MD CMT is a heterogeneous group of neurological disorders that affect approximately 1 in 2,500 people. In particular, the most common form of CMT, CMT1A is genetically linked to the duplication of the PMP22 gene which leads to Schwann cell overexpression, thus manifesting itself as a typical case of dose-sensitive diseases. To identify small molecule compounds that can mediate the expression of PMP22 we developed a phenotypic assay screening strategy by utilizing genome editing techniques to construct Schwann cell lines containing novel reporter technology to monitor the transcriptional or translational regulation of PMP22. For high sensitivity we use a bioluminescent reporter system embedded in the 3' UTR of the PMP22 gene (S16(c9) Pmp22-F2sN) to identify compounds that inhibit gene expression. […] We can further discriminate the effect of all transcriptionally active molecules on PMP22 translation or stability with an assay that incorporates a short NLuc peptide (HiBiT) at the C-terminus of expressed PMP22 (S16(f8) PMP22-HiBiT) allowing alpha complementation and luminescence detection of membrane-associated PMP22 protein. These assays were screened against the NCATS Sytravon Library Collection. Miniaturization of these assays to 1536-well plate format for quantitative high throughput screening (qHTS) yielded rich data sets immediately from the qHTS assay (S16(c9) Pmp22-F2sN), when compared with data from a cell viability assay (Cell TiterGlo) to identify compounds that decreased the output signals through cellular toxicity to streamline the selection process of actives for subsequent characterization using the HiBiT assay (S16(f8) PMP22-HiBiT).
# Biochemical FLuc assay PROTOCOL TABLE (format as described by Inglese J, Shamu CE and Guy RK. 2007) SEQUENCE No. (e.g., 1, 2, 3, etc.); PARAMETER (e.g., Cells, Incubation, Reagent, etc.); VALUE and DESCRIPTION. 1. Reagent. Add 3 uL substrate per well into Greiner 1536-well white/solid bottom high base, medium binding plates. 2. Compounds. Library compounds and controls added at 23nL per well, transferred by Pin Tool. 3. Incubation. Incubate plates 15 min at ambient temperature. 4. Reagent. Add 1uL FLuc enzyme solution per well of Greiner 1536-well plates. 5. Incubation. Incubate plates at room temperature for 10 min., protect from light. 6. Detector. FLuc luminescence measured using CCD-based camera (Viewlux). NOTES (numbers refer to Sequence numbers above; values are from representative experiments) 1. Dispense freshly prepared substrate (final concentration of 10 uM D-Luciferin, 10 mM Mg-Acetate, 50 mM Tris Acetate pH 7.6, 10 uM ATP, 0.01 % Tween-20, 0.05 % BSA) into 1,536-well Greiner white/solid bottom high base, medium binding plates. Protect from light. 4. Freshly prepared enzyme solution containing 10 nM P. pyralis in 50 mM Tris Acetate was filtered through a […] prior to dispensing. 6. Luminescence Read (Fluc): Clear filter; Exposure = 10 sec, Gain = High, Speed = Slow, Binning = 2X REFERENCES: 1. Inglese J, Shamu CE and Guy RK, Reporting data from high throughput screening of small molecule libraries, Nature Chemical Biology, 2007, 3(8): 438-441. doi.org/10.1038/nchembio0807-438 2. Yasgar A, Shinn P, Jadhav A, Auld DS, Michael S, Zheng W, Austin CP, Inglese J and Simeonov A, Compound Management for Quantitative High-Throughput Screening. J. Assoc. Lab. Auto., 2008, 13: 79-89. doi: 10.1016/j.jala.2007.12.004 3. […] Chemistry & Biology, 2012, 19: 1060-1072. doi.org/10.1016/j.chembiol.2012.07.015
# Chain of Luciferin 4-monooxygenase (Photinus pyralis) (P08659 whole entry, looked up): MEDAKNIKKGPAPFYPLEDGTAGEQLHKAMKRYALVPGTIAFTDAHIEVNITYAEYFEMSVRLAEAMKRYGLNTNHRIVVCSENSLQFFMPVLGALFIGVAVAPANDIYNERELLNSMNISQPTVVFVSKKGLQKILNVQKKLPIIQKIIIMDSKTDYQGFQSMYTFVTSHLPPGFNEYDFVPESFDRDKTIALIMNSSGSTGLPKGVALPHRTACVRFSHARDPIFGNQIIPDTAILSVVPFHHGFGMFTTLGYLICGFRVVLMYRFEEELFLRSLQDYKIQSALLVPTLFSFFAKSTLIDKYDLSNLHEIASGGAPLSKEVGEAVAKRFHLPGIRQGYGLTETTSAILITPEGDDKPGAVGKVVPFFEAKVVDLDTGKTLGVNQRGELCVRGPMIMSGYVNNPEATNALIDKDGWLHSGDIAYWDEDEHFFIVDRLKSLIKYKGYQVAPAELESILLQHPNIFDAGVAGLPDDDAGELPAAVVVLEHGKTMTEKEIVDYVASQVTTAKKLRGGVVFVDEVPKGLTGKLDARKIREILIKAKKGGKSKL
row,SMILES,"activity, negative = inhibition [%]"
1,Cc1cc(OCC(=O)NCC2(N(C)C)CCCCC2)cc(C)c1Cl,-9.58
2,O=C(c1ccc2c(c1)N(Cc1ccc(F)cc1)C(=O)c1ccccc1S2(=O)=O)N1CCN(c2ccccn2)CC1,9.29
3,CCOC(=O)c1c(C)[nH]c(CCC(=O)NCCCN2CCN(c3cc(C)ccc3C)CC2)c1C,-2.52
4,COc1ccc(-c2onc(C)c2C)cc1S(=O)(=O)NCC1CCN(Cc2cccc(F)c2)CC1,-1.38
5,CCCn1c(=N)c(C(=O)NCc2ccccc2)cc2c(=O)n3cccc(C)c3nc21,-4.12
6,COc1cccc(NC(=O)CSC2=Nc3ccccc3C3=NC(CC(=O)NC4CCCCC4)C(=O)N23)c1 (centres undefined),-5.76
7,O=S(=O)(c1ccc(Cl)cc1)c1nnn2c1nc(NC1CCCC1)c1sccc12,-5.21
8,Cc1ccc(OCCSc2nc3ccc(NC(=O)COc4ccc(C)cc4)cc3s2)cc1,2.02
9,Cc1cccc(Nc2cc(C)nc(-n3nc(C)cc3C)n2)c1,-12.2
10,Cc1sc(C2C(C#N)=C(N)N(c3cccc(Cl)c3)C3=C2C(=O)CCC3)cc1CN1CCOCC1 (centres undefined),1.68
11,CC(=O)N1CCCc2cc(S(=O)(=O)N3CCCC(C(=O)N4CCN(c5cccc(Cl)c5)CC4)C3)ccc21 (centres undefined),-3.04
12,Cc1ccc(C)n1-c1nnc(N2CCC(C(=O)NCc3ccccc3Cl)CC2)s1,3.2
13,Cc1ccccc1CNC(=O)CSc1nnc(C)c2c(C)n(-c3ccccc3)nc12,-2.97
14,COc1ccccc1-c1cc(C(F)(F)F)nc(S(=O)(=O)CCCC(=O)Nc2ccc(F)cc2F)n1,-2.16
15,CCCn1c2ccccc2c2cnn(CC(=O)NCC3CCN(Cc4ccc(C)cc4)CC3)c(=O)c21,11.2
16,CCC1=Nc2cc(C(=O)NCCCOC(C)C)ccc2Sc2ccc(C)cc21,7.24
17,CCOC(=O)C1CCN(C(=O)CSc2c3c(nc4ccc(Cl)cc24)CCCC3)CC1,-10.6
18,O=C(CCS(=O)(=O)c1ccccc1)N(Cc1cccnc1)c1nc2c(F)cccc2s1,-3.07
19,COc1ccccc1Nc1c2c(nc3ccc(NC(=O)/C=C/c4cc(OC)c(OC)c(OC)c4)cc13)CCCC2,14.3
20,Cc1ccc(CCNC(=O)C2CCN(c3nnc(-n4cccc4CNc4ccc(C)cc4)s3)CC2)cc1,-6.01

row,SMILES,"activity, negative = inhibition [%]"
1,CCOC(=O)c1ccc(NC(=O)CSc2nc3c([nH]c4ccccc43)c(=O)n2C)cc1,-12.3
2,COc1cccc(NC(=O)N(Cc2cn(C)c3ccccc23)C2CCCCCC2)c1,0.718
3,O=C(c1ccc(C(F)(F)F)cc1)N1CCC(c2nc(-c3ccc(S(=O)(=O)N4CCCC4)cc3)no2)CC1,-8.99
4,Cc1ccc(Cn2c(C)c3cnn(CC(=O)NCc4ccccc4)c(=O)c3c2C)cc1,-12.3
5,CCC1CCCCN1CCCNC(=O)c1cc2c(Cl)nc3ccccc3c2s1 (centres undefined),-2.7
6,CCCS(=O)(=O)c1ncc(Cl)c(C(=O)Nc2scc(-c3ccccc3)c2C(=O)OCC)n1,-3.4
7,CCCCOc1ccc(CN2C(=O)C(=O)c3cc(Br)cc(C)c32)cc1OC,-19.2
8,CCOCCCNC(=O)c1c(NC(=O)c2nc(SC)ncc2Cl)sc2c1CCCC2,5.33
9,Cc1cc(F)ccc1NS(=O)(=O)c1ccc(-n2cccn2)cc1,10.4
10,CCOC(=O)c1c(C)[nH]c(CCC(=O)NCCCN2CCN(c3cccc(Cl)c3)CC2)c1C,2.39
11,Cc1nnc(SCC(=O)NCc2ccccc2Cl)c2nn(-c3ccccc3)c(C)c12,-3.49
12,Cc1ccc(NC(=O)c2nc(S(=O)(=O)Cc3cccc(C)c3)ncc2Cl)cc1,-10.5
13,O=C(NCCCN1CCN(c2cccc(Cl)c2)CC1)c1nnc(Cc2ccc(F)cc2Cl)o1,-10.3
14,CCc1ccc(C2CC(=O)c3c([nH]c(C(=O)OCc4ccc(C)cc4)c3C)C2)cc1 (centres undefined),0.949
15,CCOC(=O)c1ccc(N2C(=O)c3n[nH]c(C)c3C2c2ccc(O)c(OC)c2)cc1 (centres undefined),5.22
16,CCCN1C(=O)C(O)(CC(=O)c2ccc(CC)cc2)c2cc(Br)ccc21 (centres undefined),-8.85
17,CCOc1ccc(NC(=O)c2c(NC(=O)Cc3ccccc3)sc3c2CCC(C)C3)cc1 (centres undefined),-21.9
18,COc1ccc(CCNC(=O)c2cc(=O)c3c(C)cc(C)cc3o2)cc1OC,-17.4
19,CC(C)(C)c1ccc(C(=O)NCC(c2ccco2)S(=O)(=O)c2ccc(F)cc2)cc1 (centres undefined),-13.4

# Source: PubChem BioAssay (NCATS)
